Each structure is given as a SMILES string. The campaign covered roughly 16,000 compounds. About 5,100 (32%) were called active. Roughly 25% stayed inconclusive and do not appear here. Some of the results follow. Unmarked numbers belong to inactive results. Calls follow the shape of the dose curve; as a rule, active = well fitted curve in the direction sought with a large enough effect; inconclusive = small, poorly fitted or top-dose-only effect, or effect the other way; inactive = no such curve, though single readings can be large or run the other way.

As usually defined, the AC50 is the concentration at which the activity in the assay is half-maximal.
% is scaled to controls: 0 for no effect and ±100 for the full control effect.

For this experiment, the target named is Cytochrome P450 3A4 (Homo sapiens) (UniProt P08684). Nature of the experiment: Cytochrome panel assay with activity outcomes. Particulars: recombinant CYP, pro-luciferin dealkylation, luminescence, p450-cyp3a4; series mostly up to 57.1 µM.
Sequence of Cytochrome P450 3A4 (Homo sapiens) (P08684 whole entry, looked up): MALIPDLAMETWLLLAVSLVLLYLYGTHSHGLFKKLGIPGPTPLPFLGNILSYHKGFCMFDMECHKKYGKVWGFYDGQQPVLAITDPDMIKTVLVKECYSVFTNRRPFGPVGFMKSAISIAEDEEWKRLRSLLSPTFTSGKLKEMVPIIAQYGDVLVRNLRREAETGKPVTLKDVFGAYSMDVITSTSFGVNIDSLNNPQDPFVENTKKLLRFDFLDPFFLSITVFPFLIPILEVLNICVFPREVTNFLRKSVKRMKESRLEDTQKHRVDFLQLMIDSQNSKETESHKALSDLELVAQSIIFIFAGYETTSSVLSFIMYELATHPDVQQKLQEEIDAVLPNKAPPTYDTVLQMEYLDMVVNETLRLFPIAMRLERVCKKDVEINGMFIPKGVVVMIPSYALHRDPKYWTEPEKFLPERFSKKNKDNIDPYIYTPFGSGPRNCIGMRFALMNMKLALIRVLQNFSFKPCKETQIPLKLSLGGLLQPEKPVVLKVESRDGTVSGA
Consider `[N-]=[N+]=Nc1ccc(C(=O)CSC[C@@H](NC(=O)CC[C@@H](N)C(=O)O)C(=O)NCC(=O)O)cc1`, for which the AC50 entry was “inactive”. Turning to `COC(=O)/C=C\CCc1coc(/C=C\CNC(=O)OC)n1`, the activity, negative = inhibition was -19.3% [at 11.4 µM]. Regarding `Cc1cc2c(=O)[nH]c(N)nc2nc1C`, the activity, negative = inhibition is -3.61% [at 11.4 µM]. The same measure, in the same setting: under `CCN(CC)C[C@@H](O)CN1CCCCc2nc(C)c(C)cc21` stands -14.9% [at 11.4 µM].

As to `CC(C)c1ccc2nc3sc(C(=O)N4CCc5ccccc5C4)c(N)c3cc2c1`, the activity, negative = inhibition is 6.07% [at 2.29 µM]. In the case of `COc1ccc(/C=C(\C#N)C(N)=O)cc1OC`, the activity, negative = inhibition is -6.66% [at 11.4 µM]. Still for that read-out and setting: the same measure for `CC(C)NC[C@H]1CCc2cc(CO)c([N+](=O)[O-])cc2N1`: -14.3% [at 25.6 µM]. For the compound `Cc1nc(NC(=O)c2ccccc2)sc1-c1csc(Nc2ccc(Cl)cc2)n1`, the activity, negative = inhibition is 3.11% [at 2.29 µM]. On the same count and under the same terms, under `Nc1nc(=O)c2[nH]cnc2n1O` stands -2.96% [at 11.4 µM]; under `CC(C)C(O)(C(C)C)C(C)C`, -4.9% [at 11.4 µM].

As to `Cc1c(Cl)c([N+](=O)[O-])nn1Cc1ccc(C(=O)N/N=C\c2cc(Cl)ccc2O)o1`, the AC50 is 2.24 µM (active). Same read-out and setting: under `CCOC(=O)c1ccc(NC(=O)C(=O)NCC2CCCO2)cc1` (configuration not stated) stands “inactive”; under `O=C(NC(Cc1ccccc1)C(=O)O)/C(=C\c1ccco1)NC(=O)c1ccc(Br)cc1` (configuration not stated), “inactive”; under `CC(=O)Nc1ccc2nc(C3CCCCC3)[nH]c2c1`, “inactive”. In the case of `CN=C(N)/N=C(\N)Nc1cc2ccccc2c2ccccc12`, the activity, negative = inhibition is -14.5% [at 11.4 µM].

For the compound `CC(C)NC(=O)N1CCC2(CC1)CCN(C(=O)c1ccco1)CC2`, the AC50 result is “inactive”. For the compound `CCOc1nc(N2CCCCC2)nc(-n2cc(-c3ccccc3)nn2)n1`, the AC50 was 15.8 µM (active). Still for that read-out and setting: under `COc1ccc(C(=O)NCCCN2CCOCC2)cc1OC` stands “inactive”; under `C/C(O)=C\c1nc2ccccc2oc1=O`, “inactive”. For the compound `N=C(N)SCCCN`, the activity, negative = inhibition was -9.75% [at 11.4 µM].

With `CC(=O)N=c1sc(S(N)(=O)=O)nn1C`, the activity, negative = inhibition is -10.1% [at 25.6 µM].

For `CCOC(=O)Cc1csc(NC(=O)c2ccc(S(=O)(=O)N3CCCCC3)cc2)n1`, the AC50 entry is “inactive”. Regarding `Cc1cc(C)n2c(SCC(=O)N(C)C3CCS(=O)(=O)C3)nnc2n1` (configuration not stated), the AC50 entry was “inactive”. On the same count and under the same terms, under `Nc1nc(CSc2nnnn2-c2ccc(Cl)cc2)nc(N2CCOCC2)n1` stands 3.98 µM (active).

Regarding `CCOc1ccc(NC2=NCC(=O)N2Cc2cccs2)cc1`, the AC50 was 17.8 µM (active).

Take `N#CCCn1c(=O)c(-c2ccccc2)nc2cnc(Nc3ccccc3)nc21`: the AC50 entry was “inactive”. The same measure, in the same setting: under `COC(=O)[C@H]1C[C@@H]1[C@H](NC(C)=O)c1ccccc1` stands “inactive”; under `Cc1cccc(CNc2ncncc2-c2cccc(C#N)c2)c1`, 0.2 µM (active). The same measure, in the same setting: under `O=C1CSC(c2ccccc2F)N1c1cc(Cl)ccc1O` (configuration not stated) stands 25.1 µM (active); under `CC(=O)Nc1ccc(C(=O)NNC(=O)CCc2ccccc2)cc1`, “inactive”; under `COc1ccc2[nH]cc(C=O)c2c1`, “inactive”. Still for that read-out and setting: the same measure for `CC(=O)Oc1cc(C(C)C)c(OCCN(C)C)cc1C`: “inactive”; for `N#C/C(=C\c1ccc(O)c(O)c1)C(=O)NCc1ccccc1`: 15.8 µM (active). Turning to `CCN1CCc2c(sc(N)c2C(N)=O)C1`, the AC50 result is “inactive”. On to `COC(=O)c1ccccc1NC(=O)c1ccc(F)cc1`, for which the AC50 result was “inactive”. Same read-out and setting: the same measure for `COc1ccc(-n2nc(C(=O)NCC(=O)Nc3ccccn3)c3ccccc3c2=O)cc1`: 3.55 µM (active); for `COc1ccc(CNc2ncncc2-c2ccc(N(C)C)cc2)c(OC)c1`: 0.2 µM (active); for `CN(C)C(=O)c1ccc(-c2nc(NCc3cccs3)c3ccccc3n2)cc1`: 15.8 µM (active). The same measure, in the same setting: under `CC(=O)c1ccc(-n2c(CCC(=O)O)ccc2-c2cccs2)cc1` stands “inactive”; under `O=C(c1ccncc1)N1CCC2(CC1)CCN(C(c1ccccc1)c1ccccc1)CC2`, “inactive”; under `COC(=O)[C@@H]1C[C@H]1[C@@H](NC(=O)c1ccccc1)c1ccccc1`, “inactive”. Still for that read-out and setting: under `COc1cc(C(=O)NCc2cccc3ccccc23)cc(Cl)c1OC` stands 10 µM (active). Consider `COC(=O)C/C=C\[C@@H](C)[C@@H](/C=N\OCC[C@H]1C=C[C@H](OC(C)=O)[C@@H](COC(C)=O)O1)NS(=O)(=O)c1ccc(C)cc1`, for which the AC50 is 3.98 µM (active). Consider `CC(C)(C)N1C(=O)[C@H]2[C@H]3[C@H](O)[C@H](O)C/C(=N/NC(=O)OCc4ccccc4)[C@@H]3CC[C@@H]2C1=O`, for which the activity, negative = inhibition is -15% [at 11.4 µM].

As to `Cc1cccc(-c2nnc(SCc3ccccc3)o2)c1`, the AC50 entry was “inactive”. As to `Cc1nc2cnc(N3CCNCC3)nc2n(Cc2cccs2)c1=O`, the half-maximal activity concentration (AC50) is 3.16 µM (active). On the same count and under the same terms, the same measure for `N#Cc1cccc(-c2ccc3ncnc(N4CCNCC4)c3c2)c1`: 20 µM (active); for `CCN1C(=O)C(CC(=O)Nc2ccc(Br)cc2)N(CCCc2ccccc2)C1=S` (configuration not stated): 2.51 µM (active); for `N#CCCn1c(=O)c(-c2ccc(F)cc2)nc2cnc(Oc3cccc(Cl)c3)nc21`: “inactive”. As to `O=C1CC2(CCCC2)CC(=O)N1CCCCNC[C@H]1COc2ccccc2O1`, the half-maximal activity concentration (AC50) was 0.631 µM (active).

For `O=c1c(-c2cccs2)nc2cnc(N3CCNCC3)nc2n1C1CC1`, the AC50 was 6.31 µM (active). The same measure, in the same setting: the same measure for `Clc1ccc(-c2cc3ccccc3[nH]2)cc1`: “inactive”. On to `Cc1cccc(CNc2nc(-c3ccccc3CN(C)C)nc3ccccc23)c1`, for which the AC50 was 10 µM (active). On the same count and under the same terms, the same measure for `CN1C(=C2C(=O)OC(C)(C)OC2=O)Sc2ccccc21`: “inactive”; for `Cc1cc(C)n2nc(SCC(=O)N/N=C/c3ccccc3F)nc2n1`: “inactive”; for `Cc1cccc(C)c1NC(=O)C(c1ccc(Cl)cc1Cl)N1CCCCC1` (configuration not stated): 3.98 µM (active).

Turning to `O=c1c(CCc2ccccc2)nc2cncnc2n1Cc1ccccc1Cl`, the AC50 was 15.8 µM (active).

Take `Cc1sc(NC(=O)/C=C/c2ccc(C(C)C)cc2)c(C#N)c1C`: the AC50 result is “inactive”. On the same count and under the same terms, under `O=C(COc1ccc(Cl)cc1Cl)N/N=C/CCc1ccccc1` stands 11.2 µM (active); under `Cc1ccc(S(=O)(=O)Nc2cc(=O)[nH]c3c2CCC3)cc1`, 3.16 µM (active). Take `Oc1c(CN2CCCCC2)cc(Br)c2cccnc12`: the AC50 result was “inactive”.

With `CCN(CC)CCOc1ccc(/C(=C(\Cl)c2ccccc2)c2ccccc2)cc1`, the activity, negative = inhibition was -27.7% [at 25.6 µM]. On the same count and under the same terms, under `O=C(Nc1ccc(-c2cn3ccccc3n2)cc1)c1cc(Br)ccc1O` stands -18.7% [at 11.4 µM]. For `O=C(O)c1ccc(CSc2nc3ccccc3o2)cc1`, the AC50 entry was “inactive”. `CCCCCCCCCCCCCCCCCCNC(=O)OC[C@@H](COP(=O)([O-])OCC[n+]1ccsc1)OC`: the AC50 entry was “inactive”.

Regarding `COc1ccc([N+](=O)[O-])cc1NC(=O)CC(C)c1ccccc1` (configuration not stated), the AC50 is 7.08 µM (active). Same read-out and setting: under `CCNc1ncc2nc(C)c(=O)n(Cc3cccc(OC)c3)c2n1` stands 7.94 µM (active); under `Cn1c(=O)c(-c2ccccc2)nc2cnc(N3CCNCC3)nc21`, “inactive”; under `O=C1c2ccccc2-c2n[nH]c3cccc1c23`, 3.98 µM (active). Same read-out and setting: the same measure for `CCCC(=O)Nc1ccc(C(=O)NNC(=S)NC(=O)c2cccs2)cc1`: “inactive”. Turning to `O=C1CC(c2cccs2)c2cc3c(cc2N1)OCO3` (configuration not stated), the concentration at half-maximal activity (AC50) is 7.08 µM (active). On the same count and under the same terms, under `Cn1c(=O)c2[nH]c(-c3ccc(S(=O)(=O)O)cc3)nc2n(C)c1=O` stands “inactive”. On to `Cc1noc(C)c1C(=O)N1CCC[C@@]2(CCN(C(=O)Nc3ccccc3)C2)C1`, for which the AC50 is 15.8 µM (active). As to `COc1ccc(C(=O)OC(C)CN2CCN(C)CC2)cc1OC` (configuration not stated), the AC50 entry is “inactive”. The same measure, in the same setting: the same measure for `O=C(c1cccc(F)c1)N1CCC[C@@]2(CCN(Cc3ccncc3)C2)C1`: 3.16 µM (active).

Turning to `COc1cccc(CNc2ccc3nc(-c4ccc(N)cc4)c(OC)n3n2)c1`, the AC50 is 5.01 µM (active). Take `COc1cc(OC)c2c(c1)C(=O)c1cc(OC)cc(OC)c1C2=O`: the AC50 is 3.55 µM (active). Same read-out and setting: the same measure for `COc1cc(CC(=O)O)c(C(C)=O)cc1OC`: “inactive”.

Turning to `Cc1cc2nnc(SCCCCN3C(=O)c4ccccc4C3=O)n2c2ccccc12`, the AC50 was 6.31 µM (active). Same read-out and setting: the same measure for `Cc1cc(C)c2c(N)c3ccccc3nc2n1`: “inactive”. In the case of `COc1ccccc1CN1CCC2(CC1)CCN(C(=O)c1c(C)noc1C)CC2`, the AC50 entry is “inactive”. On the same count and under the same terms, the same measure for `COC(=O)C1C(=O)C2=C(CC1C)NC(=O)CC2c1cccc(C)c1` (configuration not stated): 14.1 µM (active); for `COC(=O)[C@@]1(Cc2ccc(F)cc2)[C@H]2c3cc(C(=O)N4CCCC4)n(Cc4ccc(C)c(F)c4F)c3C[C@H]2CN1C(=O)c1ccccc1`: 2.51 µM (active); for `CC(C)c1ccccc1-n1c(SCC(=O)N2CCN(c3ccccc3)CC2)nnc1-c1cccnc1`: 0.501 µM (active).

In the case of `CCOC(=O)c1oc2ccccc2c1NC(=O)c1ccc(S(=O)(=O)N(C)C)cc1`, the AC50 is 14.1 µM (active). Turning to `COC(=O)c1cnn(C(=O)c2cc(OC)ccc2Br)c1N`, the AC50 was 28.2 µM (active). In the case of `CC[C@H](CN(C)C)C(=O)c1ccco1`, the activity, negative = inhibition was -7.24% [at 11.4 µM].

Consider `Cc1ccc2c(c1)N(CCC(=O)NCc1cccnc1)C(=O)CO2`, for which the half-maximal activity concentration (AC50) is 3.55 µM (active). Turning to `Cc1cc(C)n(-c2ccc(F)cc2)c(=O)c1C(=O)O`, the AC50 entry is “inactive”.

Take `CN(C)c1nccc(N(Cc2ccccc2)Cc2ccccc2)c1C#N`: the AC50 is 12.6 µM (active). Take `OC[C@@H]1O[C@H](n2cnc3c(/C=C(\O)c4ccccc4)ncnc32)[C@H](O)[C@@H]1O`: the activity, negative = inhibition was -15.3% [at 11.4 µM].

`Cc1ccccc1-c1nc(N2CCOCC2)c2ccccc2n1`: the AC50 was 15.8 µM (active).
